Some test systems named below: T-47D breast; BT-549 breast; MDA-MB-435 melanoma; SW-620 colon; MCF7 breast; HCT-116 colon; KM12 colon.
What all share (experiment): NCI-60 one-dose screen, 48 h (100 = growth as untreated, 0 = no growth, -100 = all killed)
In another experiment the test system is HCC-2998 colon. Conditions: 10 µM unless noted.

This is an account of results in PubChem BioAssay (NCI).

“And” between values parts separate entries of the source, which are not always exact repeats. Equal values may be shown once. About 83,000 compounds went through this panel and 20% of them were active in at least one assay; those are over-represented in the sample as a whole.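 Assay: single dose, 48 h. Readout: percent growth (0 = no net growth; negative = cell death). Active: <10.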 The source made the active and inactive calls.

`COc1cc2c(cc1O)C(=O)CCCC2`: the growth is 94.8% (inactive) in the experiment with T-47D breast (10 µM unless noted); 78% (inactive) in the experiment on BT-549 breast (10 µM unless noted); 99.2% (inactive) with MDA-MB-435 melanoma (10 µM unless noted); 92.9% (inactive) in the experiment with SW-620 colon (10 µM unless noted); 91.2% (inactive) with MCF7 breast (10 µM unless noted); 99.2% (inactive) with HCT-116 colon (10 µM unless noted). Further, the growth is 74.7% (inactive) in the experiment with HCC-2998 colon and 89% (inactive) in the experiment on KM12 colon (10 µM unless noted).
For `CCC(C)NC(=O)c1ccccc1C` (stereo not given), the growth was 94.3% (inactive) in the experiment with T-47D breast (10 µM unless noted); 99.4% (inactive) in the experiment on BT-549 breast (10 µM unless noted); 103% (inactive) in the experiment on MDA-MB-435 melanoma (10 µM unless noted); 92.4% (inactive) in the experiment with SW-620 colon (10 µM unless noted); 90.7% (inactive) in the experiment with MCF7 breast (10 µM unless noted); 98.3% (inactive) with HCT-116 colon (10 µM unless noted). The growth with HCC-2998 colon was 96.7% (inactive); in the experiment on KM12 colon (10 µM unless noted) it was 101% (inactive).
As for `Cn1c(N)c(N=O)c(=O)n(C)c1=O`, the growth is 105% (inactive) and 99.8% (inactive) in the experiment with T-47D breast (10 µM unless noted); 111% (inactive) and 96.8% (inactive) in the experiment with BT-549 breast (10 µM unless noted); 109% (inactive) and 102% (inactive) in the experiment on MDA-MB-435 melanoma (10 µM unless noted); 106% (inactive) and 101% (inactive) in the experiment on SW-620 colon (10 µM unless noted); 98.1% (inactive) and 99.5% (inactive) in the experiment with MCF7 breast (10 µM unless noted); 102% (inactive) and 90.8% (inactive) with HCT-116 colon (10 µM unless noted). Moreover, the growth in the experiment with HCC-2998 colon is 106% (inactive); with KM12 colon (10 µM unless noted) it was 106% (inactive) and 94.8% (inactive).
Regarding `N#CC1c2ccccc2C=CN1C(=O)c1ccccc1` (stereo not given), the growth was 106% (inactive) and 103% (inactive) with T-47D breast (10 µM unless noted); 115% (inactive) and 139% (inactive) in the experiment on BT-549 breast (10 µM unless noted); 98.7% (inactive) and 87.8% (inactive) with MDA-MB-435 melanoma (10 µM unless noted); 94.8% (inactive) and 103% (inactive) in the experiment on SW-620 colon (10 µM unless noted); 93.1% (inactive) and 114% (inactive) in the experiment on MCF7 breast (10 µM unless noted); 107% (inactive) and 92% (inactive) with HCT-116 colon (10 µM unless noted). The growth in the experiment with HCC-2998 colon was 109% (inactive) and 115% (inactive); in the experiment with KM12 colon (10 µM unless noted), 107% (inactive) and 91.5% (inactive).
For the compound `Nc1c(S(=O)(=O)O)cc(Br)c2c1C(=O)c1ccccc1C2=O`, the growth was 90% (inactive) and 96.7% (inactive) with T-47D breast (10 µM unless noted); 110% (inactive) in the experiment on BT-549 breast (10 µM unless noted); 105% (inactive) and 115% (inactive) with MDA-MB-435 melanoma (10 µM unless noted); 109% (inactive) and 111% (inactive) in the experiment on SW-620 colon (10 µM unless noted); 96.8% (inactive) and 93.8% (inactive) with MCF7 breast (10 µM unless noted); 109% (inactive) in the experiment on HCT-116 colon (10 µM unless noted). Besides, the growth with HCC-2998 colon was 108% (inactive) and 109% (inactive); with KM12 colon (10 µM unless noted) it was 104% (inactive) and 108% (inactive).
On to `O=c1[nH]c(=O)n(C2OC(CO)C(O)C2O)cc1I` (stereo not given), for which the growth in the experiment with T-47D breast (10 µM unless noted) is 105% (inactive) and 100% (inactive); in the experiment on BT-549 breast (10 µM unless noted), 143% (inactive) and 108% (inactive); in the experiment with MDA-MB-435 melanoma (10 µM unless noted) it was 106% (inactive) and 95% (inactive); with SW-620 colon (10 µM unless noted) it was 101% (inactive); in the experiment on MCF7 breast (10 µM unless noted), 89% (inactive) and 107% (inactive); in the experiment with HCT-116 colon (10 µM unless noted), 109% (inactive) and 95.8% (inactive). The growth is 109% (inactive) and 95.8% (inactive) in the experiment with HCC-2998 colon; 109% (inactive) and 100% (inactive) with KM12 colon (10 µM unless noted).
`Nc1nc(=S)c2[nH]cnc2[nH]1`: the growth with T-47D breast (10 µM unless noted) was 12.3% (inactive) and 5.25% (active); in the experiment with BT-549 breast (10 µM unless noted), 30.7% (inactive) and 19.5% (inactive); in the experiment on MDA-MB-435 melanoma (10 µM unless noted), 12.3% (inactive) and 5.49% (active); with SW-620 colon (10 µM unless noted), 23.3% (inactive) and 15.9% (inactive); in the experiment with MCF7 breast (10 µM) it was 8.17% (active) and -0.975% (active); in the experiment with MCF7 breast (250 µM) it was -5.31% (active) and -50.8% (active). Besides, the growth in the experiment on HCT-116 colon (10 µM unless noted) was 9.54% (active) and -8.26% (active); with HCC-2998 colon, 6.28% (active); in the experiment on KM12 colon (10 µM unless noted) it was 10.1% (inactive) and 11.5% (inactive).
As for `O=c1ccn2c(n1)OC1CC2OC1COC(c1ccccc1)(c1ccccc1)c1ccccc1` (stereo not given), the growth in the experiment on T-47D breast (10 µM) is 109% (inactive); in the experiment on T-47D breast (100 µM), 102% (inactive); in the experiment with BT-549 breast (10 µM) it was 123% (inactive); with BT-549 breast (100 µM), 88.4% (inactive); in the experiment with MDA-MB-435 melanoma (10 µM), 103% (inactive); in the experiment with MDA-MB-435 melanoma (100 µM) it was -4.08% (active). In addition, the growth in the experiment on SW-620 colon (10 µM) is 108% (inactive); with SW-620 colon (100 µM), 90.4% (inactive); with MCF7 breast (10 µM), 95.4% (inactive); in the experiment with MCF7 breast (100 µM), 46.7% (inactive); with HCT-116 colon (10 µM), 101% (inactive); in the experiment with HCT-116 colon (100 µM) it was 40.1% (inactive). Moreover, the growth in the experiment with KM12 colon (10 µM) was 117% (inactive); with KM12 colon (100 µM), 96.3% (inactive).
On to `Cc1onc(-c2c(F)cccc2Cl)c1-c1ncc(-c2ccc(Cl)cc2)o1`, for which the growth was 73.9% (inactive) and 35.8% (inactive) with T-47D breast (10 µM unless noted); 73.8% (inactive) and 40.7% (inactive) in the experiment on BT-549 breast (10 µM unless noted); 46.8% (inactive) and 37.7% (inactive) with MDA-MB-435 melanoma (10 µM unless noted); 37.3% (inactive) and 29.4% (inactive) in the experiment with SW-620 colon (10 µM unless noted); 61.9% (inactive) and 20.5% (inactive) in the experiment with MCF7 breast (10 µM unless noted); 27.1% (inactive) and 16.6% (inactive) with HCT-116 colon (10 µM unless noted). The growth was 61.2% (inactive) and 56.8% (inactive) in the experiment on HCC-2998 colon; 43.4% (inactive) and 34.7% (inactive) with KM12 colon (10 µM unless noted).
As to `CN(C=O)c1ccccc1`, the growth was 86.7% (inactive) with T-47D breast (10 µM unless noted); 93.1% (inactive) in the experiment with BT-549 breast (10 µM unless noted); 102% (inactive) in the experiment with MDA-MB-435 melanoma (10 µM unless noted); 104% (inactive) with SW-620 colon (10 µM unless noted); 87.4% (inactive) in the experiment with MCF7 breast (10 µM unless noted); 89% (inactive) in the experiment on HCT-116 colon (10 µM unless noted). Also, the values for the growth in the experiment with HCC-2998 colon and in the experiment on KM12 colon (10 µM unless noted) were 101% (inactive) and 110% (inactive), respectively.
Regarding `COc1ccc2oc3cc(NCCN(C)C)ccc3c(=O)c2c1`, the growth is 80.6% (inactive) and 63.4% (inactive) in the experiment on T-47D breast (10 µM unless noted); 97.2% (inactive) and 93.9% (inactive) in the experiment with BT-549 breast (10 µM unless noted); 85.8% (inactive) and 70.8% (inactive) in the experiment with MDA-MB-435 melanoma (10 µM unless noted); 78% (inactive) and 55.4% (inactive) in the experiment with SW-620 colon (10 µM unless noted); 84.4% (inactive) and 67.8% (inactive) in the experiment with MCF7 breast (10 µM unless noted); 93.9% (inactive) and 54.1% (inactive) with HCT-116 colon (10 µM unless noted). Further, the growth in the experiment with HCC-2998 colon is 97.4% (inactive) and 77.1% (inactive); with KM12 colon (10 µM unless noted), 90.1% (inactive) and 79.8% (inactive).
